Source: PubChem (National Center for Advancing Translational Sciences (NCATS))
Gal4-VP16 FLuc: VP16 counterscreen qHTS for inhibitors of ROR gamma transcriptional activity; Drosophila S2 Gal4-VP16 UAS-luciferase, luminescence, 20 h; Potency, µM (highest dose often 53.6 µM), most hits filed as inhibitors; 310,000 tested, 3.5% active; AID 2546, 2010;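 note: Gal4-VP16 expression switched on by copper sulfate through the metallothionein promoter; nearly all actives have a fitted effect of over 50% in size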
IL-1B inflam inh: qHTS for Inhibitors of Inflammasome Signaling: IL-1-beta AlphaLISA Primary Screen | THP-1 LPS/ATP IL-1B secretion, AlphaLISA, 16 h; active compounds read low | activity change, % at 57.5 µM | 360,000 tested, 4.7% active; in the data active = activity change below about -50%; inconclusive = mostly about -30% to -49%
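Secreted IL-1B measured by AlphaLISA bead assay after 16 h compound exposure of THP-1 cells; compounds (final up to 57.5 uM) added 1 h before LPS (250 ng/mL) and ATP (1.25 mM) stimulation; lower signal means less secretion.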
TDP1 cell noCPT: qHTS for Inhibitors of human tyrosyl-DNA phosphodiesterase 1 (TDP1): qHTS in cells in absence of CPT | DT40 Tdp1-/- hTDP1 cells, no CPT, ATP luminescence, 48 h | Potency, µM (top dose mostly 46.2 µM), actives largely listed as inhibitors | 420,000 tested, 15% active | AID 686978, 2013; note: nearly all actives have a fitted effect of over 55% in size
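Camptothecin absent (DMSO only). Human TDP1-complemented DT40 knockout cells, 400 cells/well, 37 °C for minimum 48 hr; ATP measured via CellTiter-Glo, 30 min dark incubation, luminescence.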
RORgamma inh: qHTS for inhibitors of ROR gamma transcriptional activity | Drosophila S2 Gal4-RORgamma UAS-luciferase reporter, 20 h | Potency, µM (highest dose often 53.6 µM), hits mostly inhibitors | 310,000 tested, 5.4% active | AID 2551, 2010; note: nearly all actives have a fitted effect of over 60% in size
Target sequence (P51450 whole entry, looked up, the tested form may be a part): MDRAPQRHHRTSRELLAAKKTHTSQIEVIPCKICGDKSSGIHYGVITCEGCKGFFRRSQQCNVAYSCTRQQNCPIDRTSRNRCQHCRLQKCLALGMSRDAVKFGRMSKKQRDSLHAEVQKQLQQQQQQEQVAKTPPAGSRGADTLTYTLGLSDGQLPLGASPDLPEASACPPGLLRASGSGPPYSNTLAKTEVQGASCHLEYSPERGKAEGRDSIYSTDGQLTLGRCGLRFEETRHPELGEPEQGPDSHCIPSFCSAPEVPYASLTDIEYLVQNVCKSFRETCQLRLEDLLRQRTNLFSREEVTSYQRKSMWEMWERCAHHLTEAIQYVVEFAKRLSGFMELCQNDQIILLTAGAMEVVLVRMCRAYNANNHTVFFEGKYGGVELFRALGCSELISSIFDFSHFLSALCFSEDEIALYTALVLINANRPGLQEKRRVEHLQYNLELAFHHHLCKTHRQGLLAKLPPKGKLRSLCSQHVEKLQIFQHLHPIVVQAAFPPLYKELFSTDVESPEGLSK
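In this cell-based reporter format, copper sulfate (700 uM final) drives Gal4–ROR gamma fusion expression from a metallothionein promoter in Drosophila Schneider cells; compounds preincubated 1 hr, reporter read after 20 hr at ambient temperature.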
TDP1 cell CPT: qHTS for Inhibitors of human tyrosyl-DNA phosphodiesterase 1 (TDP1): qHTS in cells in presence of CPT | chicken DT40 Tdp1-/-;hTDP1 cells + 20 nM CPT, ATP luminescence, 48 h | 420,000 tested, 12% active | Potency, µM (top dose mostly 46.2 µM), most hits filed as inhibitors; note: nearly all actives have a fitted effect of over 55% in size
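Chicken DT40 Tdp1-/- cells complemented with human TDP1, 400 cells/well, exposed to compounds plus 20 nM camptothecin for at least 48 h at 37 C; viability read as ATP content by CellTiter-Glo luminescence.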
ELG1 DNA repair: qHTS screen for small molecules that inhibit ELG1-dependent DNA repair in human embryonic kidney (HEK293T) cells expressing luciferase-tagged ELG1; HEK293T ELG1-luciferase reporter, luminescence, 16 h; DNA damage induced by 5-fluorouridine; Potency, µM (highest dose often 46.1 µM), usual class: inhibitors; 330,000 tested, 2.3% active; AID 504467, 2011; note: nearly all actives have a fitted effect of over 55% in size
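Quantitative HTS, concentration-response format. 2,000 cells/well co-treated with 5-fluorouridine and compound, 16 hr in 5% CO2 at 37 °C; ONE-Glo luminescence read after 30 min.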
Numbers stand for hits; 0 = inactive; ? = inconclusive; - = no result given. Only some compounds are listed: those with a hit (about 21% of all), similar ones and a draw of the others. Unless noted, calls come from the whole dose curve; as a rule, active = well fitted curve in the direction sought with a large enough effect; inconclusive = small, poorly fitted or top-dose-only effect, or another doubt; inactive = no such curve, though single readings can be large; an effect the other way counts as inactive or inconclusive.

SMILES | Gal4-VP16 FLuc | IL-1B inflam inh | TDP1 cell noCPT | RORgamma inh | TDP1 cell CPT | ELG1 DNA repair
CC[C@@H]1C=C(C(=O)O)[C@H](c2cccc(C)c2)N1S(=O)(=O)c1ccc(C)cc1 | - | 0 | 0 | - | 0 | 0
CCOC(=O)c1ccc2c(c1)C1C=CCC1C(C(=O)OCC)N2 (stereo not drawn) | 0 | 0 | ? | ? | ? | ?
N#C/C(=C\c1cccc2ccccc12)c1nn(-c2ccccc2)c(N)c1C#N | - | 0 | ? | - | ? | -
Cn1nnc(NC(=S)NC(=O)c2cccc3ccccc23)n1 | 3.5µM | 0 | 0 | 1.1µM | 0 | 0
CC1(c2ccccc2)NC(=O)N(CC(=O)Nc2nc(-c3ccccn3)cs2)C1=O (stereo not drawn) | - | 0 | 15µM | - | 23µM | 0
Cc1ccc2[nH]c(=O)c3cc(C(=O)N(CCCOC(C)C)Cc4ccco4)sc3c2c1 | 0 | 0 | 12µM | 0 | 23µM | ?
O=S(=O)(c1ccccc1)N1CCN(Cc2cc3c(cc2Br)OCCO3)CC1 | - | 0 | ? | - | ? | 0
CS(=O)(=O)N1CCCC(C(=O)Nc2cccc(F)c2)C1 (stereo not drawn) | 0 | 0 | 0 | 0 | 0 | 0
CCC(C)c1ccccc1N1CC(C(=O)Nc2ccc(S(=O)(=O)N3CCOCC3)cc2)CC1=O (stereo not drawn) | - | 0 | 23.1µM | - | 23.1µM | 0
CCOC(=O)[C@]12CCCC=C1N(Cc1cccc3ccccc13)C(=O)[C@H](CC(=O)N1CCN(C(=O)C3CC3)CC1)C2 | - | 0 | 20.6µM | - | ? | -
Cc1cc(CNC(=O)c2cccnc2Cl)c2ccccc2n1 | 0 | 0 | ? | ? | ? | 5.2µM
O=C(NN1C(=O)/C(=C/C=C/c2ccccc2)SC1=S)c1ccncc1 | 0 | -72 | 0 | 0 | 0 | 0
CC(=O)N1CCC2(CCN(Cc3ccccc3)CC2)CC1 | 0 | - | 0 | 0 | 0 | -
Cc1ccccc1CN1C(=O)c2ccccc2Sc2ccc(C(=O)O)cc21 | 0 | 0 | 0 | 0 | 0 | 0
Cc1ccccc1Nc1nnc(SCC2CCCCO2)s1 (stereo not drawn) | 0 | ? | 18.4µM | ? | ? | ?
CCOC(=O)C1(C)CCN1C(=O)c1cccc(Cl)c1 (stereo not drawn) | - | 0 | 0 | - | ? | -
O=C1C=C(N2CCOCC2)C2(CCCCC2)O1 | 0 | 0 | 0 | 11.2µM | 0 | ?
COc1ccccc1NC(=O)CSc1nc2ccccc2nc1N1CC(C)OC(C)C1 (stereo not drawn) | 0 | 0 | ? | 0 | 21µM | ?
O=C(N/N=C/C1CC=CCC1)c1ccc(O)cc1O (stereo not drawn) | 2.8µM | 0 | 0 | 1.1µM | 0 | 0
O=S(=O)(Nc1cccc(-c2ccc3nncn3n2)c1)c1ccc(Cl)s1 | 0 | 0 | 0 | 0 | 0 | 0
N=C(N)SCCc1ccc(OCc2ccc([N+](=O)[O-])cc2)cc1 | 0 | - | ? | 0 | 8.41µM | -
CCCc1n[nH]c(=O)c2c1nnn2Cc1ccccc1 | 0 | 0 | 0 | 0 | 0 | 0
CC(=O)c1ccc[nH]1 | 0 | - | 0 | 0 | 0 | -
O=[N+]([O-])c1ccc(OCc2n[nH]c(=S)n2-c2ccccc2)cc1 | ? | 0 | 0 | 0.316µM | 0 | 0
